About 83,000 compounds went through this panel and 20% of them were active in at least one assay; those are over-represented in the sample as a whole.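 For each line, cells grew in 96-well plates with the test compound present at a single concentration for 48 hours.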 A number with no mark means an inactive call. Activity calls are given as the source filed them. The calls were made as follows: active = growth percent below 10; inactive = the rest.

This note sets out measurements from PubChem BioAssay (NCI).

This assay deals with MDA-MB-468 breast. Nature of the assay: NCI-60 one-dose screen, 48 h (100 = growth as untreated, 0 = no growth, -100 = all killed). As to conditions: 10 µM unless noted.
In the case of `C=C1C(=O)O[C@H]2[C@H]1CC/C(Cn1cc(-c3cc(C(F)(F)F)cc(C(F)(F)F)c3)nn1)=C\CC[C@@]1(C)O[C@@H]21`, the growth was -56.7% (active). To `FC(F)(F)c1ccc2c(c1)n1cnnc1c1nncn21` belongs 105%; to `O=C1NC(=O)C(=Cc2cn(Cc3ccccn3)c3ccccc23)C(=O)N1`, -51.2% (active). As to `COc1ccc(/C=C/C(=O)/C=C(/C=C/c2ccc(OC)c(OC)c2)OB(F)F)cc1OC`, the growth is 45.6%. `c1cc(OCCN2CCCCC2)ccc1CNc1ccc2nc(CCC3CCCCC3)[nH]c2c1`: the growth was 27.4%. `O=C1/C=C/[C@@H](O)[C@@H]2C[C@@H](O)C[C@H]2/C=C/CCC[C@H](C(F)(F)F)O1`: the growth is -69.1% (active). For the compound `O=C1C(=O)c2ccccc2C(O)=C1CCCc1ccc(C2CCCCCC2)cc1`, the growth was 5.94% (active).

For the compound `CS(=O)(=O)c1ccc(/C(=N/N=C(N)N)c2ccc(F)cc2)cc1`, the growth was -5.12% (active).

Consider `Clc1ccc(-n2ncc3c(NCCCN4CCOCC4)ncnc32)cc1`, for which the growth was 74.4%. Take `CCCCCCCC(=O)SCC/C=C/[C@@H]1CC(=O)NCc2nc(co2)C2=N[C@@](C)(CS2)C(=O)N[C@@H](C(C)C)C(=O)O1`: the growth was -0.758% (active). `OCCNc1nc(NCCO)nc(Nc2ccc(C3=NN(c4cc(Cl)cc(Cl)c4)C(c4ccc(Cl)cc4)C3)cc2)n1` (stereo not given): the growth is -5.79% (active).

Consider `CCOC(=O)CCCS(C)(=O)=O`, for which the growth was 126%. `COc1ccc(-c2nc3cc(Cl)c(Cl)cc3n2CC(=O)N=Nc2c(O)[nH]c3ccc(OC)cc23)cc1`: the growth is 42.4%. Regarding `O=C1/C(=C/c2ccccc2F)CN(C(=O)C(Cl)Cl)C/C1=C\c1ccccc1F`, the growth is -32.4% (active).

For `NS(=O)(=O)c1ccc(Nc2nc(Nc3ccccc3)nc(N3N=C(c4ccc(Cl)cc4)CC3c3ccc(Cl)cc3)n2)cc1` (stereo not given), the growth was 26.4%. `COc1ccc(Cn2cc3c(c2)-c2oncc2CC3)cc1OC`: the growth was -7.7% (active).

Turning to `O=C1C=CC(=O)N1Cc1ccco1`, the growth is 65.4%. To `CC(C)C1=NOC(=O)C1=Cc1cn(-c2ccco2)nc1-c1ccccc1` belongs 54%. With `COc1c(C(NC(=O)c2ccccc2)c2sccc2C)cc(Cl)c2cccnc12` (stereo not given), the growth was 102%.

Turning to `COc1ccc(C2=NN(C(=O)c3cc(-c4ccc(C)cc4)nc4ccccc34)C(c3cc(-c4ccccc4)nn3-c3ccccc3)C2)cc1` (stereo not given), the growth is 98.1%.

With `O=C1NC(=O)C(c2coc3cc(Br)ccc23)=C1c1c[nH]c2ccccc12`, the growth was 3.29% (active).

As for `COC1=C(c2ccccc2)C(=O)C(OC)=C(c2ccccc2)C1=O`, the growth is 43%. As for `CC(C)(Cl)CCC1=C(Cl)C(=O)c2ccccc2C1=O`, the growth was -43.5% (active). Take `Nc1c(C(=O)Nc2ccccn2)sc2nc3c(cc12)C(=O)CCC3`: the growth is 7.45% (active). Consider `O=C([O][Sn]([O]C(=O)c1ccccn1)([c]1ccccc1)[c]1ccccc1)c1ccccn1`, for which the growth was -23.8% (active). In the case of `NC(CSC(c1ccccc1)(c1ccccc1)c1ccc2c(c1)OCO2)C(=O)O` (stereo not given), the growth was -56.6% (active). In the case of `COc1cc2nc(C(=O)N3CCCCC3)cc(Nc3ccccc3)c2cc1OC` it was 131%. For `CNC(=O)c1c(C)oc2cc(Oc3ncnc4cc(OC)c(OC)cc34)ccc12`, the growth was 106%.

As to `NC(=O)c1ccc(N=C(N)N=C(N)N)cc1`, the growth was 84.5%. For the compound `NC(=O)c1c(NC(=O)c2ccc3ccccc3c2)sc2c1CCC(=O)C2`, the growth is 85.8%. Regarding `Cc1ccc(-c2cc(C(=O)N3N=C(c4ccc(N)cc4)CC3c3ccc(Cl)cc3)c3ccccc3n2)cc1` (stereo not given), the growth is 14.1%. With `N#Cc1c(N)sc(=S)c2c1CCCC2`, the growth was 110%.

For `CCOP(=O)(OCC)OC[C@]12CCC(C)(C)C[C@H]1C1=CC[C@@H]3[C@@]4(C)CC[C@H](OP(=O)(OCC)OCC)C(C)(C)[C@@H]4CC[C@@]3(C)[C@]1(C)CC2`, the growth was 40.9%.

Turning to `COc1ccc(-c2cc3ccc(N(C)C)cc3nc2N)c(F)c1`, the growth was 4.96% (active). To `S=c1[nH]cccc1-c1nnc2n1Nc1nc3ccc(Cl)cc3cc1CS2` belongs 109%; to `COc1ccc2c(c1)C(=O)/C(=C/c1ncc([N+](=O)[O-])n1C)O2`, -12.4% (active). To `CCCCn1cnc(-c2cc(-c3ccccc3)cc(C(F)(F)F)c2)n1` belongs 99%; to `CCN1CC(CCN2CCOCC2)C(C(c2ccccc2)c2ccccc2)C1=O` (stereo not given), 102%. Take `CC/C=C\C[C@H]1C/C=C2/C(=O)C(Cl)=C[C@@H]2C/C=C\CCCC(=O)O1`: the growth is -69.2% (active). Regarding `O=[N+]([O-])C=C(c1ccccc1)c1ccccc1`, the growth is -4.43% (active).
